Hit rate of the full screen: of about 69,000 compounds, about 8,600 (12%) showed an effect of 50% or more. The sample as a whole holds a higher share of strong results than the screen did.

This experiment relates to Plasmodium berghei. As to the kind of experiment: Screen against P. berghei liver stage (PbLuc), transformed with Luciferase, at 10uM. The experiment is classed as functional, HepG2. Conditions: tested at 10 uM.
For the compound `CCN1CC(CN(C)Cc2nc(-c3cccc(Cl)c3)oc2C)CC1=O` (stereo unspecified), the INHIBITION was determined as 29.8%.

Turning to `Cc1cc(NC(=O)N(C)CCN2CCN(c3ccccc3)CC2)on1`, the INHIBITION worked out at 35.5%.

Regarding `COCc1noc(C2(c3ccc(F)cc3)CCC2)n1`, the INHIBITION is 77.2%.

For `CN1CCN(c2nsc(-c3ccccc3)c2C#N)CC1`, the INHIBITION turned out to be 33.3%.

In the case of `CC(C)c1nnsc1CN1CCc2[nH]nc(-c3ccc(F)c(F)c3)c2C1`, the INHIBITION is 70.4%.

In the case of `Cc1cccc(NC(=O)c2cncc(C3CCNCC3)n2)n1`, the INHIBITION turned out to be 15.5%.

In the case of `Cc1cc(C(=O)Nc2cccn(Cc3ccccc3)c2=O)no1`, the INHIBITION came out at -85.8%.

As to `CN(CCOc1ccc(C#N)cc1)CC1CC1`, the INHIBITION is recorded as -24.7%.

Turning to `CCN1C[C@H]2C3(CCN(C(C)=O)CC3)CC[C@@]2(C(=O)N(C)C)C1`, the INHIBITION is on record as 36.7%.

For `Cc1cc(-c2c[nH]nc2C2CCCCN2C(=O)c2ccccc2)on1` (stereo unspecified), the INHIBITION was 23%.

On to `Cn1nc2c(cc1=O)CN(c1ncnc3sccc13)CC2`, for which the INHIBITION is recorded as 42.3%.

In the case of `Cc1nn(C)cc1-c1cc(C(F)F)nc(NC2CCCCC2)n1`, the INHIBITION is listed as 26.9%.

Regarding `CC(=O)N1CCCC(c2nc(N(C)C)ncc2-c2ccccc2)C1` (stereo unspecified), the INHIBITION is 9.98%.

As for `CCCNC(=O)c1sccc1N(C)S(=O)(=O)c1ccc(Cl)cc1`, the INHIBITION is 23.7%.

For `Cc1noc(C)c1-c1nc(C2CCCN(C(=O)C(C)C)C2)ccc1CO` (stereo unspecified), the INHIBITION is 48.1%.

Turning to `Cc1noc(-c2ccc(N(C)Cc3cccnc3)nc2)n1`, the INHIBITION is given as 28.7%.

As to `CC(=O)N1CCC(C(=O)NCc2ncc(-c3ccccc3)o2)CC1`, the INHIBITION came to 83.2%.

Consider `CN1CC(=O)N(c2ccccc2)CC12CCN(Cc1nccs1)C2` (stereo unspecified), for which the INHIBITION was -35.9%.

As to `CS(=O)(=O)N[C@@H]1COC[C@@H]2CN(Cc3ccoc3)C[C@@H]21`, the INHIBITION is 15.4%.

In the case of `Cc1nc(C2CCCN2C(=O)COCc2ccccc2)no1` (stereo unspecified), the INHIBITION was found to be 7.27%.

For `NC(=O)CC1CCCCN1C(=O)c1cccc(C(F)(F)F)c1` (stereo unspecified), the INHIBITION turned out to be 37.4%.

With `CCc1nc(C)cc(N2CCCC(C(=O)c3ccc(OC)cc3C)C2)n1` (stereo unspecified), the INHIBITION is 83.9%.

`CC(C)Cn1c(=O)[nH]c2cn(-c3ccc(F)cc3)c(=O)n21`: the INHIBITION is 11.4%.

As to `CN(C)C(=O)c1cn[nH]c1C1(C)CCCN(Cc2ccccn2)C1` (stereo unspecified), the INHIBITION is 40%.

On to `CN(CCCOc1ccccc1Cl)C(=O)CN1C(=O)CCNC1=O`, for which the INHIBITION worked out at -44.2%.

Turning to `CCc1ccc(S(=O)(=O)Nc2ccn(CC(=O)OC)n2)cc1`, the INHIBITION worked out at -74%.

In the case of `N#Cc1c(F)cccc1N1CCCC(C(=O)Nc2nccs2)C1` (stereo unspecified), the INHIBITION is on record as -1.85%.

As for `O=S(=O)(c1cn[nH]c1)N1CCC(O)(CN2CCOCC2)C1` (stereo unspecified), the INHIBITION is 38.5%.

Regarding `O=C(COc1cccc(Cl)c1)N1CCOCC1c1ncon1` (stereo unspecified), the INHIBITION came to 7.12%.

`Cc1cc(-c2ccccc2C(=O)O)nc(C2CCCN(C)C2)n1` (stereo unspecified): the INHIBITION is recorded as 30.8%.

For the compound `COCCc1noc(CN2CCCC(Cn3cncn3)C2)n1` (stereo unspecified), the INHIBITION was -0.96%.

Regarding `CCc1nnc2n1CCN(C(C(=O)N(CC)CC)c1ccccc1)C2` (stereo unspecified), the INHIBITION is given as 19.4%.

`O=C1CCCN1CCN1CCCCC1Cn1cncn1` (stereo unspecified): the INHIBITION is -19.2%.

In the case of `CC(C)Cc1noc(CN2CCN(C(=O)c3cccc(F)c3)CC2)n1`, the INHIBITION is recorded as -29.9%.

`CC(C)N1CCCC(CN(C)c2ccc(Cn3ccnc3)cn2)C1` (stereo unspecified): the INHIBITION is given as -23.4%.

`CCc1nnc2n1CCN(Cc1cc(Cl)c3c(c1)OCCCO3)C2`: the INHIBITION is given as 23.6%.

As for `Cc1occc1C(=O)N1CCc2c(CNc3ncccn3)cncc2C1`, the INHIBITION was determined as 4.27%.

Turning to `Cc1nc(CN2C(=O)CC[C@@H]3[C@H]2CCN3C2CCOC2)cs1` (stereo partly specified), the INHIBITION is given as -54.9%.

For the compound `CCOc1cc(CN(C)CCCC#N)ccc1OC(F)F`, the INHIBITION stood at 75.2%.

Regarding `O=C(Nc1ccc(I)cc1C(=O)NCCN1CCOCC1)c1ccco1`, the INHIBITION amounted to 52.2%.

Turning to `Cc1n[nH]c(C)c1CC(=O)NCCc1ccccc1`, the INHIBITION stood at 52.5%.

As for `N#Cc1ccccc1CN(CC(N)=O)C1CCCC1`, the INHIBITION is reported as 20.9%.

As for `COCc1cncc2c1CCN(Cc1cnn(C)c1)C2`, the INHIBITION was -26.2%.

With `Cc1ccsc1CN1CCc2c(nc(N3CCCCC3C)[nH]c2=O)C1` (stereo unspecified), the INHIBITION is 85.7%.

Turning to `COc1cccc(N2CCN(Cc3nccn3C(C)C)CC2=O)c1`, the INHIBITION came to 59.5%.

Turning to `Cc1ccccc1N1CCCN(C(=O)CCc2nncn2C)CC1`, the INHIBITION came to 49.3%.

Consider `CN(C)C(=O)c1cccc(Nc2cnn(C)c2)c1`, for which the INHIBITION is reported as 33.5%.

Turning to `Cc1ccc2nc(C)cc(NCCNS(=O)(=O)c3cccnc3)c2c1`, the INHIBITION worked out at 39.7%.

Regarding `CCC[C@@H]1CN(C(=O)c2cnc3ccccc3c2)C[C@H]1NS(C)(=O)=O`, the INHIBITION worked out at 51.1%.

As for `CN(CCc1cccs1)C(=O)Nc1cccc(S(C)(=O)=O)c1`, the INHIBITION turned out to be -93.6%.

As to `O=C(C1CC1)N1CCC(Nc2nc(O)cc(-c3ccsc3)n2)CC1`, the INHIBITION is given as -5.78%.

On to `Cc1nnc2n1CCN(CC(O)CN1CCC(C)CC1)C2` (stereo unspecified), for which the INHIBITION is on record as 78.2%.

As to `O=C(CC(SC1CCCCC1)C(=O)O)c1ccc(Cl)cc1` (stereo unspecified), the INHIBITION worked out at 6.83%.

Take `Cc1noc(C)c1CN1CCCC2(CCN(CC3CCCC3)C2)C1` (stereo unspecified): the INHIBITION is reported as 49.4%.

Take `CC(C)n1cc(S(=O)(=O)N2CCSCC2)cn1`: the INHIBITION is on record as -28.8%.

For `CCSc1cc(C(=O)NCCNC(=O)Cc2ccccc2)ccn1`, the INHIBITION came to 26.9%.

For the compound `CCC(=O)N1CCCN(c2cncc(-n3nc(C)cc3C)n2)CC1`, the INHIBITION is listed as 13.2%.

As for `CN1CCN(Cc2cn3c(n2)CN(C(=O)c2cccn2C)CC3)CC1`, the INHIBITION amounted to 54.7%.

On to `O=C1CC[C@H]2[C@H](CCN2c2ncccn2)N1c1ccccc1`, for which the INHIBITION is 55.4%.

Turning to `CCc1cnc(C)nc1NC1CC(=O)N(CC2CCCCC2)C1` (stereo unspecified), the INHIBITION is given as -20.8%.

Turning to `CCCS(=O)(=O)CCSc1cccc(C#N)c1`, the INHIBITION was determined as 51.4%.

On to `Cc1c(NCc2ccccc2C#N)cccc1S(=O)(=O)NC1CC1`, for which the INHIBITION came out at 64.9%.

As to `Cn1cc(CN2CCC(F)(F)C3(CCN(c4ncc(F)cn4)C3)C2)cn1` (stereo unspecified), the INHIBITION is given as 12.5%.

`Cc1c(C2CCCN(C(=O)c3ccn(C)n3)C2)n2c(nc1=O)CCC2` (stereo unspecified): the INHIBITION came to -9.32%.

Regarding `O=C1CC[C@H]2[C@H](CCN2c2ccccn2)N1CC1CCOCC1`, the INHIBITION stood at 12.7%.

Consider `Cc1n[nH]c(C)c1CNC(=O)N(Cc1ccccc1)CC(C)(C)O`, for which the INHIBITION was 68%.

On to `C[C@@H]1CN(CCOc2ccc(F)cc2)CC[C@@]1(O)C1CCOCC1`, for which the INHIBITION was 28.8%.

For `Cc1ccc(C(=O)N2CCCC3(CCCC(=O)N3C)C2)cc1F` (stereo unspecified), the INHIBITION worked out at 15.7%.

`O=C(Nc1cccc(CNCc2ccccn2)c1)C1CCCC1`: the INHIBITION was -0.65%.

As for `Cc1nsc(C(=O)NCCc2ccc(F)cc2)n1`, the INHIBITION stood at -10.6%.

As to `Cc1nn(Cc2ccc(C(=O)NC3CCS(=O)(=O)C3)cc2)c(C)c1Br` (stereo unspecified), the INHIBITION is 7.3%.

For the origin of these results see ChEMBL document CHEMBL4513216, “Probing the Open Global Health Chemical Diversity Library for Multistage-Active Starting Points for Next-Generation Antimalarials” (ACS Infect Dis, 2020).
